Results taken from PubChem BioAssay AID624037 (The Scripps Research Institute Molecular Screening Center, 2012).
About 700 (0.19%) of roughly 360,000 compounds were called active. The sample as a whole holds a higher share of actives than the screen did. Values without a mark were called inactive.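 How the source made its calls: active means activation above the run's mean over test compounds plus 3 SD (cut at about 23% in these data); inactive means the rest.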

target: Muscarinic acetylcholine receptor M5 (Homo sapiens) (UniProt P08912); assay: human M5 muscarinic receptor agonists, primary screen, CHO-K1 cells, Fluo-8 calcium fluorescence (AID 624037); conditions: CHO-K1 hM5 cells, at 3 µM, active compounds read high, 0% DMSO wells, 100% maximal acetylcholine response;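 further: signal is peak over basal fluorescence ratio across the kinetic read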
Sequence (P08912 whole entry, looked up): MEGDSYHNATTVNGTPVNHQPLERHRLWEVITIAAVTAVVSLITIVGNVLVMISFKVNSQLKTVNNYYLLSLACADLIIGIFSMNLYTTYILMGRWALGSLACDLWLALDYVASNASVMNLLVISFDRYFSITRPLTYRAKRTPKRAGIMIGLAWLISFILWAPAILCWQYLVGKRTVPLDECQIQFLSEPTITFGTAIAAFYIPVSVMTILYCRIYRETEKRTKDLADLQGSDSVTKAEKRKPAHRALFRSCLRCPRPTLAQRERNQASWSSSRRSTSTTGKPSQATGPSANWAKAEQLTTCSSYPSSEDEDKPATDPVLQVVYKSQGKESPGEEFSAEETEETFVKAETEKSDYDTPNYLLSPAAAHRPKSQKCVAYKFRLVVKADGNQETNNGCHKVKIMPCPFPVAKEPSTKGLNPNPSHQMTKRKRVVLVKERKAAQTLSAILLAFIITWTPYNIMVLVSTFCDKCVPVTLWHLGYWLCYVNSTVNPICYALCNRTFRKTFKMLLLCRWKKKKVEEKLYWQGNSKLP

Structure (SMILES)	activation
O=C(CCCN=C1NS(=O)(=O)c2ccccc21)OCC(=O)c1ccc(F)c(F)c1	37.2% (active)
COc1ccc(CN(C)C(=S)Nc2ccc(Cl)cc2Cl)cc1	-4.4%
COc1ccc(Cl)cc1S(=O)(=O)N1CCC(O)(c2ccc(Cl)cc2)CC1	-0.77%
COc1ccc(NS(=O)(=O)c2ccc(C)c(C(=O)NNC(=O)c3csc(N4CCOCC4)n3)c2)cc1	-2.51%
O=C(Cc1ccc(Cl)cc1)NC(=S)Nc1ccccc1O	75.2% (active)
O=C1C(=O)N(CC2COc3ccccc3O2)c2ccccc21 (centres undefined)	26.9% (active)
CC(=O)Nc1cccc(-c2cc3nc(NCc4cccnc4)n(C)c(=O)c3s2)c1	0.81%
C[C@@H]1CN([C@@H](C)CO)S(=O)(=O)c2ccc(-c3ccc(C(=O)N(C)C)cc3)cc2O[C@@H]1CN(C)Cc1ccccc1C(=O)O	-0.69%
COc1cccc(C(=O)NNC(=O)/C=C/c2ccccc2)c1	-2.95%
O=[N+]([O-])/C=C1\CCCCCN1	-0.84%
CN1C(=O)c2cccc3c(N)ccc(c23)C1=O	45.7% (active)
CC(C)CCN1CCN(Cc2cn[nH]c2C2CCCCC2)CC1CCO (centres undefined)	-10.3%
CCC(C)(C)NC(=O)CN(C(=O)CCC(=O)Nc1nccs1)c1ccc2c(c1)OCO2	-2.1%
CCOC(=O)c1cnc(SC)nc1Sc1ccc(Cl)cc1Cl	-3.12%
C=CCC(NC(=O)Cc1ccccc1)C(=O)NCCC (centres undefined)	1.37%
N#CC1(NC(=O)COC(=O)CCN=C2NS(=O)(=O)c3ccccc32)CCCCC1	-5.2%
Oc1ccc(CNc2ccccc2O)cc1	3.67%
CCC(=O)c1ccc(OCC(=O)N(CC)CC2COc3ccccc3O2)cc1 (centres undefined)	-1.18%
N#CC1(Nc2ccc3c4c(cccc24)CC3)CCCCC1	37.2% (active)
Cc1cc(C)cc(NC(=O)N(C)Cc2ccccc2)c1	-2.57%

Structure (SMILES)	activation
Cc1ccc(C)c(NC(=O)c2ccc(OC(=O)c3ccco3)cc2)c1	-2.18%
CN(Cc1ccccc1)C(=O)COC(=O)/C=C/c1ccc2c(c1)OCO2	0.5%
Cn1cc(CNC(=O)c2ccc(OC3CCN(Cc4ccccn4)CC3)cc2)cn1	-4.97%
C/C(=C/C(=O)N1CCN(C)CC1)C(=O)O	-1.65%
COc1cccc(CNc2nc(NCc3cccs3)nc3ccsc23)c1	27.2% (active)
CCNC(=O)C1(C)CCCN(Cc2noc(-c3ccccc3OC)n2)C1 (centres undefined)	1.13%
CC1=CC=CN2C1=NC(=O)CC2(C)C(=O)N(CC(=O)NC1CCCC1)c1ccccc1C (centres undefined)	0.83%
O=C(COC(=O)Cc1ccc(Br)cc1)Nc1ccc(N2CCOCC2)cc1	4.95%
C=CC[n+]1c(-c2ccc(C)cc2)csc1NNC(=O)Nc1ccccc1	0.82%
CCOCCCNC(=S)Nc1ccc2nc(N3CCN(CC)CC3)cc(C)c2c1	-4.11%
Cc1ccc(S(=O)(=O)N2CCCC2CO)cc1 (centres undefined)	1.95%
CC(=O)NCC(=O)N(Cc1ccco1)C1(C(=O)NC2CCCC2)CCCCC1	-0.72%
CC(C)[C@H](NC(=O)Nc1ccc(S(N)(=O)=O)cc1)C(=O)O	-2.17%
CC1CCN(S(=O)(=O)c2ccc3ncn(CC(=O)N(C)C4CCCCC4)c(=O)c3c2)CC1	-0.64%
COCC1CCCN(C(=O)c2ccc3oc(C(C)C)nc3c2)C1 (centres undefined)	-5.48%
O=C(CCN1C(=O)[C@H]2CC=CC[C@H]2C1=O)NCc1nc(-c2ccccc2)no1	0.28%
CCOC(=O)[C@]12CCCC=C1N(CCC1=CCCCC1)C(=O)[C@H](CC(=O)N1CCCCC1)C2	2.91%
CCOC(=O)C1=C(CC)OC(N)=C(C#N)C1c1ccc(F)cc1F (centres undefined)	-0.33%
CC(NC(=O)c1ccco1)c1ccc2c(c1)OCO2 (centres undefined)	-1.73%
O=C(Oc1ccc(C(=S)N2CCOCC2)cc1)c1ccc(F)cc1	3.46%

Structure (SMILES)	activation
COc1ccc(-c2n[nH]c(C)c2-c2ccc(OC)c(OC)c2)c(O)c1	29.1% (active)
CCCCN(C)CCNC(=O)CSCc1ccc(C)cc1	-6.02%
COc1ccc(OCCCn2cccc2/C=C2/C(=N)N3OC(C)=CC3=NC2=O)cc1	0.09%
CC(=O)Nc1ccc(S(=O)(=O)N(C)c2ccc(OCC(=O)OCC(=O)N3CCCCC3)cc2)cc1	0.4%
CCC(CC)NC(=O)CSc1nnc(-c2c[nH]c3ccccc23)o1	-0.74%
Cc1ccc(CNC(=O)C(=O)c2cn(CC(=O)N3CCOCC3)c3ccccc23)cc1	-1.51%
CCOc1ccc(NC(=O)N(CC(C)C)CC(C)C)cc1	-3.79%
CCCCCCCCNS(=O)(=O)CCNC1CCCCC1	2.22%
O=C(CN(C(=O)CCC(=O)Nc1nccs1)c1ccc(F)cc1)NCc1ccc2c(c1)OCO2	-1.79%
Cc1cc(NC(=O)Nc2ccccc2[N+](=O)[O-])no1	-2.19%
O=C1C(=O)N(c2ccccc2)c2ccccc21	15.5%
COC(=O)[C@]12CCCCC=C1N(CCC1=CCCCC1)C(=O)[C@H](CC(=O)N1CCSCC1)C2	0.77%
CCCCC[C@H]1CN(C2CCCCC2)C(=O)[C@@H]1CC(=O)NCc1ccc(OC)cc1	-4.19%
Cc1occc1C(=O)NC1CCCN(Cc2ccc(CC(C)C)cc2)C1 (centres undefined)	-1.97%
COc1cc(OC)c(-n2cc(-c3ccc(Cl)cc3)[nH]c2=O)cc1Cl	42.8% (active)
COc1ccc(CCN2C(=O)c3[nH]nc(-c4ccccc4O)c3C2c2ccc(C)cc2)cc1OC (centres undefined)	-2.41%
CN(C)/C=C/C(=O)c1cnc2sccn2c1=O	-2.29%
CCOC(=O)N1CCN(C(=O)C[C@@H]2C[C@@]3(C(=O)OC)CCCCC=C3N(CCC3=CCCCC3)C2=O)CC1	24% (active)
Cc1c(NC(=O)COC(=O)/C=C/c2cccc(F)c2)c(=O)n(-c2ccccc2)n1C	0.67%
